# Results published in PubChem BioAssay.
# Activity calls are given as the source filed them.
# What was measured:
# [1] = binders of probe aFSTL3 on microarray, primary screen, stem cell growth factor project, biochemical, small-molecule microarray, fluorescence 635/667 (AID 1064); settings: higher = more signal;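 further: measures binding of the biotinylated anti-FSTL3 antibody to printed compounds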
# [2] = binders from COS7 lysate, DM2A8 probe, primary screen, torsin A project, cell lysate, small-molecule microarray, fluorescence 635/667 (AID 1065); settings: higher = more signal, COS7 lysate expressing mutant human TOR1A
# [3] = binders of probe aFGF2 on microarray, primary screen, stem cell growth factor project, biochemical, small-molecule microarray, fluorescence 635/667 (AID 1067); settings: higher = more signal;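 further: measures binding of biotinylated aFGF2 protein to printed compounds on slides; z-score merges feature fluorescence and signal-to-noise across triplicate slides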
# [4] = binders of probe aFGF10 on microarray, primary screen, stem cell growth factor project, biochemical, small-molecule microarray, fluorescence 635/667 (AID 1071); settings: higher = more signal;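 further: score merges 667 nm spot intensity and signal to noise from triplicate slides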
# [5] = molecular target: Neurogenic locus notch homolog protein 2 (Homo sapiens) (UniProt Q04721); experiment: Notch2 binders on small-molecule microarrays, primary screen, biochemical, small-molecule microarray, 635 nm fluorescence, stem cell growth factors (AID 1073); settings: Notch2 binding, higher = more signal
# [6] = molecular target: Pro-neuregulin-1, membrane-bound isoform (Homo sapiens) (UniProt Q02297); experiment: NRG1 binders on small-molecule microarrays, primary screen, psychiatric disease protein project, biochemical, small-molecule microarray, fluorescence 635/667 (AID 1075); settings: NRG1 binding, 635 nm fluorescence, higher = more signal;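 further: score combines 667 nm spot fluorescence with signal to noise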
# Pro-neuregulin-1, membrane-bound isoform (Homo sapiens), sequence (Q02297 whole entry, looked up, the tested form may be a part, canonical isoform): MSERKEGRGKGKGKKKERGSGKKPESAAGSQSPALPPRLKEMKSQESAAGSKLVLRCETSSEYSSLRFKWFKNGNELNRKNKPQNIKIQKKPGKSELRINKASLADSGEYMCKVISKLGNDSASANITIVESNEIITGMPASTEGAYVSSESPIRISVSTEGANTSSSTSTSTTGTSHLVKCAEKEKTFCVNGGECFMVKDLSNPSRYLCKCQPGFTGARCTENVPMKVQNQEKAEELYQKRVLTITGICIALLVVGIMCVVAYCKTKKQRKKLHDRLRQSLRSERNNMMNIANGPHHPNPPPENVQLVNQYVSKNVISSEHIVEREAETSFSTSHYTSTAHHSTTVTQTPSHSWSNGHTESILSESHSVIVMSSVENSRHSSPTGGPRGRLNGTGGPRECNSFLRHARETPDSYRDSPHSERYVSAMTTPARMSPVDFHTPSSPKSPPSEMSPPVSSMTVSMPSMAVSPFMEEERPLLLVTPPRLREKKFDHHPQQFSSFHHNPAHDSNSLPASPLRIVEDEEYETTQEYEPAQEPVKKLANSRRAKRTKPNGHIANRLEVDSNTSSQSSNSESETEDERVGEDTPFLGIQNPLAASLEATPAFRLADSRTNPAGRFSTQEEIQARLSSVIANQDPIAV
# [7] = tested on: Neuregulin-1 EGF-like domain; experiment: binders of neuregulin-1 EGF-like domain, primary screen, biochemical, small-molecule microarray, 635 nm fluorescence (AID 1081); settings: small-molecule microarray binding, higher = more signal;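 further: binding of the protein to compounds printed on small-molecule microarray slides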
# [8] = FRG1 promoter luciferase signal modulators, primary screen, FRG1 inhibition for FSHD, cell-based, C2C12 myotubes, firefly/Renilla luciferase, luminescence (AID 1084); settings: higher = more signal, called active from +8 up or from −8 down
# [9] = binders of probe aFST on microarray, primary screen, stem cell growth factor project, biochemical, small-molecule microarray, fluorescence 635/667 (AID 1086); settings: higher = more signal;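 further: score merges 667 nm fluorescence with signal-to-noise of each printed compound spot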
# [10] = binders of probe aHhip on microarray, primary screen, stem cell growth factor project, biochemical, small-molecule microarray, fluorescence 635/667 (AID 1087); settings: higher = more signal;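 further: score merges spot fluorescence at 667nm with spot signal to noise ratio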
# [11] = tested on: PRMT1 (protein arginine N-methyltransferase 1); experiment: PRMT1 binders on small-molecule microarrays, primary screen, biochemical, small-molecule microarray, 635 nm fluorescence (AID 1088); settings: small-molecule microarray binding, higher = more signal;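 further: binding of Prmt1 protein to compounds spotted on small-molecule microarray slides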
# [12] = yeast growth modulation, basal conditions, primary screen, YJM789 clinical isolate, OD600, 24 h (AID 1089);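 further: growth of clinical yeast isolate S. cerevisiae YJM 789 seeded 1000 cells per well; test concentration not given here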; settings: S. cerevisiae YJM789 growth, higher = more signal, called active from +8 up or from −8 down
# [13] = fission yeast growth modulation, primary screen, strain 972, OD600, 24 h, no modulator (AID 1090);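 further: basal condition with compound alone and no growth modifier present; test concentration not given here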; settings: S. pombe 972 growth, higher = more signal, called active from +8 up or from −8 down
# [14] = S. cerevisiae growth modulation with rapamycin, primary screen, strain BY4716, OD600, 96 h (AID 1091); settings: higher = more signal, called active from +8 up or from −8 down; further: test concentration not given here
# [15] = molecular target: Torsin-1A-interacting protein 2 (Homo sapiens) (UniProt Q8NFQ8); experiment: LULL1 binders on small-molecule microarray, primary screen, cell lysate, human LULL1 lysate, 635/667 nm fluorescence (AID 1092); settings: hLULL1 lysate binding, 635 nm fluorescence, higher = more signal;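 further: probe is lysate of COS7 cells overexpressing human LULL1; score merges per-feature 667 nm fluorescence with signal-to-noise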
# Torsin-1A-interacting protein 2 (Homo sapiens), sequence (Q8NFQ8 whole entry, looked up): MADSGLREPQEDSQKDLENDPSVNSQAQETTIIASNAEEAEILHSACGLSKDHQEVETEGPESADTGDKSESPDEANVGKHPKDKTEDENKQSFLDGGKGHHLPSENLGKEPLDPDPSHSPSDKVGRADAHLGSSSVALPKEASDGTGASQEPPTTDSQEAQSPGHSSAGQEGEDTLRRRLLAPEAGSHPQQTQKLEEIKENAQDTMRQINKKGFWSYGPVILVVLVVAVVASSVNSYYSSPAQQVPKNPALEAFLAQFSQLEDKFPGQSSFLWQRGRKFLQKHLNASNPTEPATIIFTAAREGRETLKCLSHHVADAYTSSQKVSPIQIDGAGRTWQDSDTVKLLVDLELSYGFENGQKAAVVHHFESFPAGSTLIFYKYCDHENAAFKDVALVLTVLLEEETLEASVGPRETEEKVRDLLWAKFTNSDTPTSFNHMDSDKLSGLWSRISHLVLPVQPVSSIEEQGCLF
# [16] = E. coli growth modulation, two-sided OD650, primary screen, E. coli filamentation project, strain DRC41, 24 h (AID 1093); settings: OD650, 24 h, higher = more signal, called active from +8 up or from −8 down;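 further: MC1000 strain lacking acrAB efflux and sulA so SOS filamentation is blocked; test concentration not given here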
# [17] = small-molecule microarray binders of probe aLefty2, primary screen, biochemical, biotinylated probe, 635/667 nm fluorescence (AID 1094); settings: higher = more signal;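 further: score merges spot fluorescence near 667 nm with spot signal-to-noise ratio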
# [18] = tested on: Noggin (protein binding on small-molecule microarray); experiment: Noggin binders on small-molecule microarray, primary screen, biochemical, 635/667 nm fluorescence (AID 1095); settings: 635 nm fluorescence, higher = more signal;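 further: score merges 667 nm feature fluorescence with signal to noise over triplicate slides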
# [19] = molecular target: Neurogenic locus notch homolog protein 3 (Homo sapiens) (UniProt Q9UM47); experiment: NOTCH3 binders on small-molecule microarray, primary screen, biochemical, 635/667 nm fluorescence (AID 1096); settings: NOTCH3 binding, 635 nm fluorescence, higher = more signal
# Neurogenic locus notch homolog protein 3 (Homo sapiens), sequence (Q9UM47 whole entry, looked up): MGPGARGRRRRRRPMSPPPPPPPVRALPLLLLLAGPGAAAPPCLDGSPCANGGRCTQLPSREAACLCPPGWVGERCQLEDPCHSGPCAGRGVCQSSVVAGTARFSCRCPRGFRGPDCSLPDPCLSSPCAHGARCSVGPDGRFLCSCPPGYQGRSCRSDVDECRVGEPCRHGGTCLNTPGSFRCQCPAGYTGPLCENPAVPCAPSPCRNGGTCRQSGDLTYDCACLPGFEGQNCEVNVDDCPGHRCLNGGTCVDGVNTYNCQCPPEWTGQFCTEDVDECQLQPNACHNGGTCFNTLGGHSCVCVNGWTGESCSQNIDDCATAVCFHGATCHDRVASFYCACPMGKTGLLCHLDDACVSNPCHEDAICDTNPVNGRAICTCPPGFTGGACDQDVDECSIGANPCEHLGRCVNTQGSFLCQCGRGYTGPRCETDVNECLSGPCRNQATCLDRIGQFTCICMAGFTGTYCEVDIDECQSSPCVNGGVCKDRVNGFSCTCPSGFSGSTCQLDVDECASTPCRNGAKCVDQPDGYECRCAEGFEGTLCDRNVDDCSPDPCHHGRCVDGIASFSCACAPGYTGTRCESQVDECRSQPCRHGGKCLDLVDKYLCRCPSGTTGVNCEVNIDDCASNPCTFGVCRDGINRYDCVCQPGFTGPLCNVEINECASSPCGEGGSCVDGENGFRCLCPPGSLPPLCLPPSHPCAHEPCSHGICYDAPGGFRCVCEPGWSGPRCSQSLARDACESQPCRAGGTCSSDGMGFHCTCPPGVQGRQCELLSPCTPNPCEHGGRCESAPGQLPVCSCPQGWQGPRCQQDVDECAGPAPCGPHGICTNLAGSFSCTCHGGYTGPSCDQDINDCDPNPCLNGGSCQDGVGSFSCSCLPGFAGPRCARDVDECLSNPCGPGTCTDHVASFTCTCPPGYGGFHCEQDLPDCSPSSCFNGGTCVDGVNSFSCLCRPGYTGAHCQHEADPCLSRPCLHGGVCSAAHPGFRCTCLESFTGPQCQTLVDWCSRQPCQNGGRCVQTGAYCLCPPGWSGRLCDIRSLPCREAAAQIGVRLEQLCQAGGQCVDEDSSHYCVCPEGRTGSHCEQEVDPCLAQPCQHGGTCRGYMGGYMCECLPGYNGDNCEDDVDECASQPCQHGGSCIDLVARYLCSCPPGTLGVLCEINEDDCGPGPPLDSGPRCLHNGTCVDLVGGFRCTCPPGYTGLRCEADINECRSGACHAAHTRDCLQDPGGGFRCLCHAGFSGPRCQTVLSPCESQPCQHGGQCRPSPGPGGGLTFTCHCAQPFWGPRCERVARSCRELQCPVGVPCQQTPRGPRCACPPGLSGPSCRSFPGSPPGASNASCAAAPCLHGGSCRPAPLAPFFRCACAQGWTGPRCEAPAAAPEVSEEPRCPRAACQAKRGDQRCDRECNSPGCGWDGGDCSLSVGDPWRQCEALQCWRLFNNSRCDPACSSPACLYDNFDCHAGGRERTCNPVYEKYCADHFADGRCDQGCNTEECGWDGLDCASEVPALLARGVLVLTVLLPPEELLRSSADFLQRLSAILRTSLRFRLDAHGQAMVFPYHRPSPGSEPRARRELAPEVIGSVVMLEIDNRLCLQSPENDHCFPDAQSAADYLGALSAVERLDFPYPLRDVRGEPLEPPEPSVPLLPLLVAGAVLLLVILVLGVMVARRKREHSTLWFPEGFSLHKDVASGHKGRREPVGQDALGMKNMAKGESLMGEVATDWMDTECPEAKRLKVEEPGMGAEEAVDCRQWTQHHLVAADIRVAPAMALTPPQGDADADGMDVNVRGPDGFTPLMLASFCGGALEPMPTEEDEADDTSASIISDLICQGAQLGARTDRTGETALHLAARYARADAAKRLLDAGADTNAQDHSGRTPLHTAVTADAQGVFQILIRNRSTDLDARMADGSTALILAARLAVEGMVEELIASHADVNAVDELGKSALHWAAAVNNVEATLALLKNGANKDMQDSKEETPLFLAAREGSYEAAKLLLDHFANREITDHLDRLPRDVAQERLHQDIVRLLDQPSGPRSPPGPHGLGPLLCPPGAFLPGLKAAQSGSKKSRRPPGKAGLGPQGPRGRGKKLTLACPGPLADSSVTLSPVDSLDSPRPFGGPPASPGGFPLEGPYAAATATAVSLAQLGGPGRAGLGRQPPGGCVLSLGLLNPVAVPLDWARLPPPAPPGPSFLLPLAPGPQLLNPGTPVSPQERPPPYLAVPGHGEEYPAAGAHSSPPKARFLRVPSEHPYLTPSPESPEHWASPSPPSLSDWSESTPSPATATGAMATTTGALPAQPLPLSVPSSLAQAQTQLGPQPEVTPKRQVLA
# [20] = small-molecule microarray binders of probe aEGFR, primary screen, biochemical, biotinylated probe, 635/667 nm fluorescence (AID 1097); settings: higher = more signal;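 further: probe is a biotinylated anti-EGFR antibody binding compounds printed on slides; score combines fluorescence near 667 nm and signal to noise of each spot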
Structure (SMILES),composite z-score [1],composite z-score [2],composite z-score [3],composite z-score [4],composite z-score [5],composite z-score [6],composite z-score [7],z-score [8],composite z-score [9],composite z-score [10],composite z-score [11],z-score [12],z-score [13],z-score [14],composite z-score [15],z-score [16],composite z-score [17],composite z-score [18],composite z-score [19],composite z-score [20]
CCOC(=O)[C@H](Cc1ccccc1)NC(=O)CCC1CC(OC(=O)NCc2ccc3c(c2)OCO3)CC2(CCCC(COC(=O)NCCCN3CCCC3=O)O2)O1 (stereo not given in full),-0.578,0.163,-0.0001,0.377,1.06,0.503,0.85,1.5 (inactive),0.827,-0.248,1.55,-0.395 (inactive),0.0418 (inactive),-0.0655 (inactive),2.08,0.187 (inactive),-0.117,0.579,1,-0.02
CO[C@@H]1C=CCC(=O)N[C@@H](C)C(=O)OC[C@@H](OC)[C@H](C)C=CCC(=O)OC[C@H]1C,-0.596,2.23,-0.116,-0.631,-0.88,-0.503,0.233,-0.163 (inactive),-0.045,0.0373,1.37,-0.563 (inactive),-0.832 (inactive),-0.333 (inactive),-1.33,0.615 (inactive),-0.124,1.89,0.312,-0.0357
CC(=O)OC[C@H]1O[C@@H](ON=C2[C@H]3CCn4c(=O)n(-c5ccccc5)c(=O)n4[C@H]3[C@H](O)[C@@H]3O[C@H]23)[C@H](OC(C)=O)[C@@H](OC(C)=O)[C@@H]1OC(C)=O,-0.512,0.617,-0.0787,0.582,0.396,0.471,0.711,0.295 (inactive),0.259,-0.0024,1.02,-0.436 (inactive),-0.598 (inactive),0.083 (inactive),1.37,0.0967 (inactive),-0.0409,0.349,0.785,-0.0485
CC(CCN1CCc2nc(-c3ccccc3)c(-c3ccccc3)cc2C1)=NOC(C)CN1CCCc2nc(C)c(C)cc21 (stereo not given),-0.0304,1.12,0.0762,0.681,1.4,0.72,1.08,1.1 (inactive),0.676,0.316,1.56,-1.4 (inactive),-12.6 (active),-3.45 (inactive),2.22,0.419 (inactive),0.0704,0.582,1.09,0.0709
CCN1C(=O)[C@H]2[C@H]3[C@H](O)[C@H](O)CC(=NNC(=O)OCc4ccccc4)[C@H]3CC[C@H]2C1=O,0.307,0.447,0.0572,-0.0005,-0.0049,-0.117,-0.696,-0.209 (inactive),0.313,-0.13,-0.72,-0.0067 (inactive),0.0826 (inactive),-0.144 (inactive),-0.3,-0.667 (inactive),0.0166,0.667,-0.169,-0.132
C=CC[C@@H]1C=C[C@H](ON=C2C[C@@H](O)[C@@H](O)[C@@H]3[C@@H]4C(=O)N(CC)C(=O)[C@@H]4CC[C@@H]23)[C@@H](CO)O1,-0.416,1.86,-0.0793,0.228,-0.395,-0.417,-0.33,1.15 (inactive),0.245,-0.0994,0.245,0.442 (inactive),-0.376 (inactive),0.445 (inactive),-0.004,-0.876 (inactive),-0.0736,0.107,-0.724,-0.119
C=CC[C@@H]1C=C[C@H](ON=CC[C@@H]2C=C[C@H](OC(C)=O)[C@@H](COC(C)=O)O2)[C@@H](CO)O1,-0.256,0.52,-0.0864,0.75,1.12,1.06,1.11,0.411 (inactive),1.06,-0.314,1.26,0.953 (inactive),0.489 (inactive),0.476 (inactive),1.3,0.558 (inactive),0.235,0.984,1.05,0.169
C[C@@H]1CC[C@H]2C(=O)O[C@@H](CN=[N+]=[N-])CN2[C@H]1c1ccc(Br)cc1,-0.264,-0.021,-0.085,0.361,0.271,0.486,0.786,-1.46 (inactive),0.0048,-0.199,1.34,1.85 (inactive),-10.5 (active),32.7 (active),1.69,0.176 (inactive),-0.15,0.553,0.679,-0.104
C[C@H]1CC[C@@H](C(=O)O)N[C@@H]1c1cccc(N2CCCC2=O)c1,-0.304,0.141,-0.145,0.22,0.408,-0.153,0.17,0.304 (inactive),0.149,0.107,-0.344,0.31 (inactive),0.0026 (inactive),0.374 (inactive),0.283,0.816 (inactive),-0.0873,0.49,0.408,-0.123
COC(=O)[C@H](C)NC(=O)CCC1CC(OC(=O)NCc2cccc3ccccc23)CC2(CCCC(COC(=O)NCc3cccc(C(F)(F)F)c3)O2)O1 (stereo not given in full),-0.428,0.182,-0.0316,0.762,1.17,1.09,1.01,-0.374 (inactive),0.657,-0.271,1.41,-2.05 (inactive),-0.645 (inactive),0.523 (inactive),1.78,-1.21 (inactive),-0.139,0.6,1.09,0.151
